Results from ChEMBL document CHEMBL1961873, “Compounds: GSK PKIS; Assays: Nanosyn kinase panel” (2012).

Molecular target: Aurora kinase B (Homo sapiens) (UniProt Q96GD4)
Details: at 1 µM
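Further: reported percent inhibition is a mean value.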

Aurora kinase B (Homo sapiens), sequence (Q96GD4 whole entry): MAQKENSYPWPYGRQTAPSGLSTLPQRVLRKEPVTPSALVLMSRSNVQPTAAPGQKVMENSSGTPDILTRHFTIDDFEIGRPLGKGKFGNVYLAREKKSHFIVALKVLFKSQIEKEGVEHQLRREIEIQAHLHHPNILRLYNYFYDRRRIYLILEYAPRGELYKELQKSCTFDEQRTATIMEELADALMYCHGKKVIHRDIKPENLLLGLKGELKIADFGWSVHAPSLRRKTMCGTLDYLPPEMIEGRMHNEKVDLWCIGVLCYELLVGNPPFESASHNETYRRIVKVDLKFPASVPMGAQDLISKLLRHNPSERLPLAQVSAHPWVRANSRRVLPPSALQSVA

In order of rising inhibition:
1. Cc1ccc(C(=O)NC2CC2)cc1-c1ccc2[nH]ncc2c1  -0.44%
2. Nc1nccc(-c2c(-c3ccc(F)cc3)nn3cc(C(F)(F)F)ccc23)n1  0.7%
3. [O-][S+]1CCN(Cc2ccc(-c3ccc4ncnc(Nc5ccc(OCc6ccccc6)c(Cl)c5)c4c3)o2)CC1  5.05%
4. CCn1c(-c2nonc2N)nc2c(C#CC(C)(C)O)nc(OCCNC)cc21  5.49%
5. COc1ccc(-c2nn3ncccc3c2-c2ccnc(Nc3cccc(C(F)(F)F)c3)n2)cc1  5.57%
6. CS(=O)(=O)CCNCc1nc(-c2ccc3ncnc(Nc4ccc(OCc5cccc(C(F)(F)F)c5)cc4)c3c2)cs1  6.3%
7. COc1cccc(-n2ncc3c(N/N=C/c4ccc(C)cc4)ncnc32)c1  6.65%
8. Cc1ccc2c(c1)/C(=N/Nc1ccc(S(N)(=O)=O)cc1)C(=O)N2  7.36%
9. CN(C)C(=O)O[C@H]1CN[C@H](C#Cc2cc3ncnc(Nc4ccc(OCc5cccc(F)c5)c(Cl)c4)c3s2)C1  7.39%
10. FC(F)(F)c1ccc(-c2nn3ncccc3c2-c2ccnc(Nc3ccc4c(c3)OCCO4)n2)cc1  11.2%
11. Cc1cc(O)cc(C)c1/C=C/c1cncc(C(=O)N(C)C)c1  14.7%
12. NS(=O)(=O)c1ccc(Nc2cc(-c3cccc(O)c3)n[nH]2)cc1  19.4%
13. COc1ccc2ncnc(Nc3ccc(OCc4ccccc4)cc3)c2c1  22%
14. NS(=O)(=O)c1ccc(NC=C2C(=O)Nc3ccc4ncsc4c32)cc1  69.6%
15. COc1cc(Nc2nccc(-c3cnn4ncccc34)n2)cc(OC)c1  71%
16. CN1CCN(C(=O)c2ccc(NC(=O)Nc3ccc(N(C)c4ccnc(Nc5ccc(CS(C)(=O)=O)cc5)n4)cc3)cc2)CC1  72.8%
